Test results: PubChem BioAssay (NCI)
About 83,000 compounds went through this panel and 20% of them were active in at least one assay; those are over-represented in the sample as a whole.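 Activity criterion: percent growth below 10, measured after cells in 96-well plates were exposed to a single compound concentration for 48 hours.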 The source made the active and inactive calls.

What was measured:
Experiment in all cases: NCI-60 one-dose screen, 48 h (100 = growth as untreated, 0 = no growth, -100 = all killed)
Settings in all cases: 10 µM unless noted
NCI-H23 lung = test system: NCI-H23 lung
NCI-H226 lung = test system: NCI-H226 lung
NCI-H322M lung = test system: NCI-H322M lung
HOP-62 NSCLC = test system: HOP-62 NSCLC
NCI-H460 lung = test system: NCI-H460 lung
NCI-H522 lung = test system: NCI-H522 lung
A549/ATCC NSCLC = test system: A549/ATCC NSCLC
786-0 renal = test system: 786-0 renal
DU-145 prostate = test system: DU-145 prostate
MALME-3M melanoma = test system: MALME-3M melanoma
MDA-MB-231 breast = test system: MDA-MB-231 breast
RXF 393 renal = test system: RXF 393 renal
SF-268 CNS = test system: SF-268 CNS
SF-295 CNS = test system: SF-295 CNS
SF-539 CNS = test system: SF-539 CNS
UACC-257 melanoma = test system: UACC-257 melanoma
M14 melanoma = test system: M14 melanoma
HOP-92 NSCLC = test system: HOP-92 NSCLC
COLO 205 colon = test system: COLO 205 colon
K-562 leukemia = test system: K-562 leukemia

Measured: growth

N#Cc1cnn2c(-c3ccc(Cl)cc3)nc(NCCc3ccccc3)nc12
inactive: NCI-H23 lung 85.2% | NCI-H226 lung 105% | NCI-H322M lung 83.5% | HOP-62 NSCLC 84.9% | NCI-H460 lung 99% | NCI-H522 lung 74.4% | A549/ATCC NSCLC 93.3% | 786-0 renal 92.5% | DU-145 prostate 99.5% | MALME-3M melanoma 111% | MDA-MB-231 breast 87.5% | RXF 393 renal 116% | SF-268 CNS 92.2% | SF-295 CNS 99.2% | SF-539 CNS 98% | UACC-257 melanoma 99.9% | M14 melanoma 95%

COC1(CC[C@@H](C)COC2OC(CO)C(O)C(O)C2O)O[C@H]2C[C@H]3[C@@H]4CC=C5C[C@@H](OC6OC(CO)C(OC7OC(C)C(O)C(O)C7O)C(O)C6OC6OC(C)C(O)C(O)C6O)CC[C@]5(C)[C@H]4CC[C@]3(C)[C@H]2[C@@H]1C (some centres not stated)
active: NCI-H23 lung -63% | NCI-H226 lung -57.2% | NCI-H322M lung -85.2% | HOP-62 NSCLC -83% | HOP-92 NSCLC -62% | NCI-H522 lung -60.9% | A549/ATCC NSCLC -64.7% | 786-0 renal -94.3% | COLO 205 colon -12.2% | DU-145 prostate -96.2% | K-562 leukemia -22.9% | MALME-3M melanoma -87.3% | MDA-MB-231 breast -70% | RXF 393 renal -78.1% | SF-268 CNS -90.7% | SF-295 CNS -81.9% | SF-539 CNS -99% | UACC-257 melanoma -47.4%

N=c1ccn2c(n1)OC1C(O)C(CO)OC12 (configuration not stated)
active: NCI-H460 lung -9.72% | M14 melanoma -25.5%
inactive: NCI-H23 lung 24.7% | NCI-H226 lung 45.1% | NCI-H322M lung 63.8% | HOP-62 NSCLC 24.5% | NCI-H522 lung 35.9% | A549/ATCC NSCLC 16.2% | 786-0 renal 15% | DU-145 prostate 11.7% | K-562 leukemia 94.5% | MALME-3M melanoma 43.5% | MDA-MB-231 breast 91.7% | RXF 393 renal 28.7% | SF-268 CNS 40.9% | SF-295 CNS 36.7% | SF-539 CNS 25.1% | UACC-257 melanoma 54.6%

Clc1ccc(-c2nc(NCCc3ccccc3)nc3c(NCCc4ccccc4)cnn23)cc1
active: A549/ATCC NSCLC 9.98%
inactive: NCI-H23 lung 50.8% | NCI-H226 lung 99.7% | NCI-H322M lung 73.7% | HOP-62 NSCLC 85.3% | NCI-H460 lung 16.3% | NCI-H522 lung 63% | 786-0 renal 80% | DU-145 prostate 84.5% | MALME-3M melanoma 96.8% | MDA-MB-231 breast 92.1% | RXF 393 renal 94.7% | SF-268 CNS 35.1% | SF-295 CNS 56.4% | SF-539 CNS 30.9% | UACC-257 melanoma 71.5% | M14 melanoma 70%

N#Cc1c(-c2ccc(C(F)(F)F)cc2)cc(N2CC(O)C2)n2c1nc1ccccc12
inactive: NCI-H23 lung 67.7% | NCI-H226 lung 16.9% | NCI-H322M lung 60.8% | NCI-H522 lung 34.7% | A549/ATCC NSCLC 48.1% | 786-0 renal 20.7% | DU-145 prostate 71.4% | K-562 leukemia 110% | MDA-MB-231 breast 39.2% | RXF 393 renal 21.5% | SF-268 CNS 32.7% | SF-295 CNS 28.1% | SF-539 CNS 36.2% | UACC-257 melanoma 51.9% | M14 melanoma 80.6%
active: HOP-62 NSCLC 7.8% | HOP-92 NSCLC -3.02% | MALME-3M melanoma -3.85%

O=C1NN(C(=O)c2ccc(O)cc2)C(c2ccccc2)=N/C1=C\c1cn(-c2ccccc2)nc1-c1ccccc1
inactive: NCI-H23 lung 98.3% | NCI-H226 lung 103% | NCI-H322M lung 97% | HOP-62 NSCLC 92% | HOP-92 NSCLC 94.9% | NCI-H522 lung 85% | A549/ATCC NSCLC 99.7% | 786-0 renal 94% | DU-145 prostate 92% | K-562 leukemia 93.7% | MALME-3M melanoma 99% | MDA-MB-231 breast 106% | RXF 393 renal 107% | SF-268 CNS 96.8% | SF-295 CNS 95% | SF-539 CNS 89.1% | UACC-257 melanoma 93.8% | M14 melanoma 96.2%

C[C@@H]1C(=O)N(C[C@@H](Cc2ccccc2)NC(=O)OCc2ccccc2)[C@]1(Cc1ccccc1)C(=O)OCc1ccccc1
inactive: NCI-H23 lung 37.1% | NCI-H226 lung 36.3% | NCI-H322M lung 56.4% | HOP-62 NSCLC 67.3% | NCI-H460 lung 38.3% | NCI-H522 lung 44.3% | A549/ATCC NSCLC 22.8% | 786-0 renal 52.9% | DU-145 prostate 78.3% | K-562 leukemia 36.5% | MALME-3M melanoma 24.9% | MDA-MB-231 breast 41.9% | RXF 393 renal 34.8% | SF-268 CNS 56.7% | SF-295 CNS 21.4% | SF-539 CNS 59.6% | UACC-257 melanoma 19.7% | M14 melanoma 44.8%

COc1cc(C2CC(c3ccc(Nc4nc(Nc5ccc(F)cc5)nc(Nc5ccc(Cl)cc5)n4)cc3)=NN2C(C)=O)cc(OC)c1OC (configuration not stated)
inactive: NCI-H23 lung 68.8% | NCI-H226 lung 67.9% | NCI-H322M lung 84.8% | HOP-62 NSCLC 72.3% | HOP-92 NSCLC 51.8% | NCI-H522 lung 73.8% | A549/ATCC NSCLC 50.8% | 786-0 renal 87.2% | COLO 205 colon 58% | DU-145 prostate 110% | K-562 leukemia 44.2% | MALME-3M melanoma 67.9% | MDA-MB-231 breast 77.8% | RXF 393 renal 71.5% | SF-268 CNS 90.4% | SF-295 CNS 339% | SF-539 CNS 84.6% | UACC-257 melanoma 122%
